Screening data as filed in PubChem BioAssay.
Many of the other results were omitted from the sample, so hits are more common in it than they were.
IDE exosite FP: displaces the probe from the exo-site of human IDE | purified IDE, FL-6b probe fluorescence polarization; active compounds read low | P14735 | z-score at 20 µM | hit rate 6.3% among 17,000;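 active means z-score of -3 or lower, meaning strong loss of probe binding signal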;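 further: His-tagged human IDE residues 42-1019 made in E. coli with 30 nM FL-6b probe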
Target sequence (P14735 42-1019 limits assumed): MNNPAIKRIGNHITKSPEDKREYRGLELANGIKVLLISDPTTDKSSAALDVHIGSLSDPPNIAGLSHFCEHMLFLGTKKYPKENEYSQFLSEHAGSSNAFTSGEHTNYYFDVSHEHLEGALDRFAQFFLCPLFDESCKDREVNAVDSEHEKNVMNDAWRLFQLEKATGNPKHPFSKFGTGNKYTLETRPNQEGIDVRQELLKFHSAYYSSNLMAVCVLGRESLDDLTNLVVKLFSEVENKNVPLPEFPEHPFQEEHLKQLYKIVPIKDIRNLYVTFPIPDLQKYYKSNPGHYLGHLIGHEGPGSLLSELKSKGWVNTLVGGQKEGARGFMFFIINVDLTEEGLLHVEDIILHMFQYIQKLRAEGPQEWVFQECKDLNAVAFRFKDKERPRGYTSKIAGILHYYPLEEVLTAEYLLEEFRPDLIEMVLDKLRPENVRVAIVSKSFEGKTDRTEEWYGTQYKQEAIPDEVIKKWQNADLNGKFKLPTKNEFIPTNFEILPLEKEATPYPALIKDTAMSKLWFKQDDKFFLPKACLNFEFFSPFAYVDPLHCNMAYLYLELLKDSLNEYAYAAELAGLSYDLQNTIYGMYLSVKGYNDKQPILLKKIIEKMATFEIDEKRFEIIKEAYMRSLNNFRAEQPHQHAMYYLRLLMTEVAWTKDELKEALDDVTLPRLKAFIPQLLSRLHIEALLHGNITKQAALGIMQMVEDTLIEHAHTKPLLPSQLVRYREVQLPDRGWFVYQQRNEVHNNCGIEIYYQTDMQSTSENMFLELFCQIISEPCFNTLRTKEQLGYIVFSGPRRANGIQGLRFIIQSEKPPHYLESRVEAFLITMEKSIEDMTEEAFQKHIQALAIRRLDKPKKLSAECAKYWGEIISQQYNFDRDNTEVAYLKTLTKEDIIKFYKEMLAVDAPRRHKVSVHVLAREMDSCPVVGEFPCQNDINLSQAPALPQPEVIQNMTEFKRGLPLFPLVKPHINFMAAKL
Numbers stand for hits; i = inactive; ! = not active in a repeat.

SMILES	IDE exosite FP
O=C(NC1CCCC1)N1CCCCN2[C@H](CO)[C@@H](c3ccc(-c4cccnc4)cc3)[C@@H]2C1	i
C[C@H]1CN([C@@H](C)CO)S(=O)(=O)c2ccc(-c3ccncc3)cc2O[C@@H]1CN(C)S(C)(=O)=O	i
O=C(Cc1cccnc1)N1CC(=O)N2[C@H](CO)[C@@H](c3ccc(-c4cccc(F)c4)cc3)[C@@H]2C1	-3.37
N#C[C@H]1[C@@H](c2ccc(-c3ccccc3F)cc2)[C@@H](CO)N1C(=O)C1CCC1	i
CCC(=O)N1CC2(C1)CN(Cc1cccc(Cl)c1)[C@@H](CO)c1[nH]c3cc(OC)ccc3c12	-3.3
CCS(=O)(=O)N1CCCCN2[C@H](CO)[C@H](c3ccc(-c4ccccc4)cc3)[C@H]2C1	i
CN1CCCCN2[C@H](CO)[C@@H](c3ccc(C#Cc4ccccc4F)cc3)[C@@H]2C1	-8.6
CCCC#Cc1ccc([C@H]2[C@@H](CO)N(S(C)(=O)=O)[C@H]2C#N)cc1	i
CO[C@H]1CC[C@H]2CCN(C)C(=O)[C@@H](C)N(C)C(=O)c3cccc(C#N)c3OC[C@H]1O2	i
OC[C@@H]1[C@H](c2ccc(/C=C/c3ccccc3)cc2)[C@@H]2CN(Cc3cccnc3)CCCCN12	-5.2
O=S(=O)(c1ccccc1F)N1CCCCN2[C@H](CO)[C@@H](c3ccc(-c4cccnc4)cc3)[C@H]2C1	i
Cc1cccc(-c2ccc([C@H]3[C@H](CO)N4C(=O)CN(C(=O)c5cnccn5)C[C@@H]34)cc2)c1	-13.8
CC(C)[C@H]1C(=O)N[C@@H](c2cccc(Cl)c2)CC=CC[C@H](C)Oc2ccccc2C(=O)N1C (mixture of isomers)	i
C[C@H](CO)N1C[C@H](C)[C@@H](CN(C)Cc2ccc(C(=O)O)cc2)OCCCC[C@H](C)Oc2ccc(N(C)C)cc2C1=O	i
COc1ccc(-c2ccc([C@@H]3[C@H](C#N)N(C(=O)NC(C)C)[C@H]3CO)cc2)cc1	i
CC(=O)N1[C@H](CO)[C@@H](c2ccccc2)[C@H]1CN(C(=O)c1ccccc1)C(C)C	i
CN(C)CC#Cc1ccc([C@@H]2[C@H]3CN(C(=O)c4ccc5c(c4)OCO5)CCCCN3[C@H]2CO)cc1	i
COc1ccc2c3c([nH]c2c1)[C@H](CO)N(Cc1cc(F)ccc1F)CC31CN(C(=O)C2CCC2)C1	i
N#C[C@@H]1[C@H](c2ccc(-c3cccc(F)c3)cc2)[C@H](CO)N1C(=O)CN1CCOCC1	i
COCC(=O)N1[C@H](CO)[C@H](c2ccc(-c3ccccc3OC)cc2)C12CN(C(C)=O)C2	i
C[C@@H]1CN([C@H](C)CO)C(=O)c2ccccc2-c2ccccc2CO[C@@H]1CN(C)C(=O)Nc1ccnc(N2CCOCC2)c1	i
O=C1CN(S(=O)(=O)c2ccccc2)C[C@H]2[C@@H](c3ccc(C#CCc4ccccc4)cc3)[C@H](CO)N12	i
COc1cccc(-c2ccc([C@H]3[C@H]4CN(C(=O)C5CCCCC5)CC(=O)N4[C@H]3CO)cc2)c1	-3.39
CC(=O)N1CC(=O)N2[C@@H](CO)[C@H](c3ccc(-c4ccncc4)cc3)[C@@H]2C1	i
CCCC#Cc1ccc([C@@H]2[C@@H](CO)N3CCCCN(C(=O)NC4CCCC4)C[C@H]23)cc1	-4.9
SMILES	IDE exosite FP
CCS(=O)(=O)NCC[C@H]1CC[C@H](NS(=O)(=O)c2ccccc2C)[C@H](CO)O1	i
OC[C@@H]1[C@H](c2ccc(-c3cccc(F)c3)cc2)[C@H]2CN(Cc3cncnc3)CCCCN12	i
CO[C@@H]1CN(C)C(=O)c2cc(NC(=O)c3ccc(Oc4ccccc4)cc3)ccc2OC[C@@H](C)NC[C@@H]1C	-11.5
COc1ccc(C#Cc2ccc([C@@H]3[C@H]4CN(C(=O)Nc5ccccc5F)CC(=O)N4[C@H]3CO)cc2)cc1	i
COc1ccc(-c2ccc([C@@H]3[C@@H](CO)N(C(=O)c4cccc(F)c4)[C@H]3C#N)cc2)cc1	i
C/C=C/c1ccc([C@@H]2[C@@H](CO)N(C(=O)CN(C)C)C23CN(C(=O)C2CCOCC2)C3)cc1	i
O=C(NC1CCCCC1)N1CC(=O)N2[C@H](CO)[C@H](c3ccc(-c4cccc(F)c4)cc3)[C@H]2C1	-13
O=C(c1ccncc1)N1CC(=O)N2[C@H](CO)[C@H](c3ccc(-c4cccnc4)cc3)[C@@H]2C1	i
OC[C@H]1[C@@H](c2ccc(-c3cccc(F)c3)cc2)[C@@H]2CN(CCC(F)(F)F)CCCCN12	i
O=C(c1cnccn1)N1CC(=O)N2[C@H](C1)[C@@H](c1ccc(C#CC3CC3)cc1)[C@@H]2CO	i
C/C=C/c1ccccc1[C@@H]1[C@@H](CO)N(C(C)=O)[C@H]1C#N	i
COCC(=O)N1[C@H](C#N)[C@H](c2ccccc2C2=CCCC2)[C@@H]1CO	i
COc1ccc2c3c(n(C)c2c1)[C@H](CO)N(C(=O)Cc1ccccn1)CC31CN(CC2CCCCC2)C1	i
CC(C)C#Cc1ccc([C@@H]2[C@@H](CO)N3C(=O)CN(C(=O)NC4CCCC4)C[C@H]23)cc1	i
C/C=C/c1ccc([C@H]2[C@@H](CO)N(C(=O)C3CC3)[C@H]2CN(C)C(C)=O)cc1	i
CN(C)CC(=O)N1[C@@H](C#N)[C@H](c2ccc(-c3ccccc3F)cc2)[C@@H]1CO	-4.49
COc1cccc(CN2C[C@@H]3N[C@H](C2)C3c2ccc(-c3ccccc3F)cc2)c1 (stereo not given in full)	-5.1!
COc1ccccc1NC(=O)N1CC(=O)N2[C@H](C1)[C@H](c1ccc(C#CC(C)C)cc1)[C@@H]2CO	i
O=S(=O)(c1ccccc1F)N1CCCCN2[C@@H](CO)[C@@H](c3ccc(-c4cccnc4)cc3)[C@@H]2C1	-13
CCC(=O)N1CC(=O)N2[C@H](CO)[C@H](c3ccc(C#Cc4cccc(OC)c4)cc3)[C@H]2C1	-9.77
COc1ccc(NC(=O)N2CCCCN3[C@@H](CO)[C@@H](c4ccc(-c5ccccc5F)cc4)[C@@H]3C2)cc1	i
O=C(C[C@@H]1C[C@@H]2c3cc(NC(=O)NC4CCCC4)ccc3O[C@@H]2[C@H](CO)O1)NCc1ccccc1F	i
COCC(=O)N1CC(=O)N2[C@@H](CO)[C@H](c3ccc(C#Cc4cccnc4)cc3)[C@@H]2C1	i
CCC(=O)N1CC(=O)N2[C@H](CO)[C@@H](c3ccc(-c4cccnc4)cc3)[C@@H]2C1	i
O=C(c1ccncc1)N1CC(=O)N2[C@H](CO)[C@@H](c3ccc(-c4ccccc4F)cc3)[C@@H]2C1	i
SMILES	IDE exosite FP
COc1cccc(-c2ccc([C@@H]3[C@@H](CO)N4C(=O)CN(C(=O)C5CCOCC5)C[C@H]34)cc2)c1	i
Cc1ccc(-c2ccc([C@@H]3[C@@H]4CN(Cc5ccccc5F)C[C@H]3N4)cc2)cc1	i
OC[C@H]1[C@H](c2ccc(-c3ccccc3F)cc2)[C@@H]2CN(Cc3ccncc3)CCCCN12	i
O=C(Cc1ccccc1)N1CC(=O)N2[C@@H](CO)[C@H](c3ccc(-c4cccc(F)c4)cc3)[C@@H]2C1	i
COc1ccc2c3c([nH]c2c1)[C@@H](CO)N(CC1CC1)CC31CCN(C(=O)Nc2cccc(F)c2)CC1	i
CS(=O)(=O)Nc1ccc2c(c1)[C@@H]1C[C@@H](CC(=O)NCc3cc(F)ccc3F)O[C@H](CO)[C@@H]1O2	i
COC(=O)c1ccc(CN2CC(=O)N3[C@@H](CO)[C@H](c4ccc(Br)cc4)[C@@H]3C2)cc1	i
